The campaign covered roughly 48,000 compounds. About 13,000 (27%) showed an effect of 50% or more. The list shows a part of the results.
The compounds below were run on Wolbachia pipientis (assay: Anti-Wolbachia Cell-Based Screen). Settings: 5 µM.
Type: functional
Parameters: scale not given: in the data most compounds retested in dose-response had high values

Structure (SMILES) | Percent Effect
COc1ncccc1-c1cc(C(=O)NC2CC2)ccn1 | 1.183%
COc1ccccc1OC1(C(=O)O)CCN(c2ncccc2F)CC1 | -11.09%
O=C(COc1cccc(Br)c1)N1CCN(c2nccs2)CC1 | 20.8%
CCCNC(=O)CN1CCOC(c2ccc(Br)cc2)C1 (stereo not given) | -1.206%
CN1CCC(N(C)CCC(=O)N2CCC(Oc3ccc(Cl)cc3)CC2)C1 (stereo not given) | -10.05%
CC(=O)N(Cc1noc(C2CC2)n1)C1CCN(CC2CCOCC2)C1 (stereo not given) | 115.6%
CN(C(=O)NCCCNc1ccccn1)C1CCS(=O)(=O)C1 (stereo not given) | -6.562%
COC(=O)c1ccc(CN2CCC(c3n[nH]c(C)n3)CC2)s1 | 96.4%
CCC(C(=O)NCc1cccnc1)N(c1cccc(C)c1)S(C)(=O)=O (stereo not given) | -6.23%
CN(C)S(=O)(=O)N1CC[C@]2(O)CCN(c3ncccn3)C[C@@H]2C1 | 8.402%
Cc1ccc(=O)n(CC2(O)CCN(Cc3cnc(N(C)C)nc3)CC2)n1 | 82.15%
CCC(=O)N1CCC(Cc2nccnc2Nc2ccccn2)CC1 | 7.091%
CC(=O)N1CCC2(CC1)CN(C)C(=O)C[C@H]2C(F)(F)F.Cl | -12.08%
CC(C)(CO)CCCNC(=O)N1CCc2c(F)ccc(F)c2C1 | 36.67%
CS(=O)(=O)N1CCCC(C(=O)N2CCOc3ccccc32)C1 (stereo not given) | -6.293%
N#Cc1ncn(CCS(=O)(=O)c2ccccc2)n1 | 11.97%
NCCC1CN(c2nc(-c3ccccc3)nc3c2CCNC3)CCO1 (stereo not given) | -13.03%
CS(=O)(=O)c1snnc1C1CCN(Cc2ccc3nccnc3c2)CC1 | 138.8%
COc1c(C2CCCN2C(=O)c2cc(C)on2)c(C)nn1C (stereo not given) | 99.28%
CCNc1ncc(CN2C[C@@H](C(=O)O)[C@H](C3CC3)C2)cn1 | -13.99%
O=C(O)C(F)(F)F.O=S(=O)(C1CC1)N1C[C@H](Oc2ccccn2)[C@H]2OCCC[C@H]21 | 9.296%
Cn1cnc(S(=O)(=O)Nc2cc(C(N)=O)ccc2Cl)c1 | -10.15%
N#Cc1cccc(S(=O)(=O)NC(=O)COC2CCCC2)c1 | 4.791%
CC(NC(=O)C1(NC(=O)c2ccc3[nH]ncc3c2)CCCC1)C1CC1 (stereo not given) | -1.4%
CCS(=O)(=O)N1CCC2(CCCN(Cc3ccc(F)c(F)c3)C2=O)C1 (stereo not given) | -34.42%
CCN(Cc1ccccc1)c1ncnc2c(C)nn(CC)c12 | 90.55%
CC(C)C(O)CNC(=O)Nc1cccc(-c2nccs2)c1 (stereo not given) | 0.8901%

Structure (SMILES) | Percent Effect
O=C(c1ccc2ccccc2c1)C1CCCN(C(=O)Cn2cnnn2)C1 (stereo not given) | -17.21%
CS(=O)(=O)NCC1(c2ccccc2Br)CC1 | 1.161%
Cc1cc(C(C)NC(=O)CCn2nnc3ccccc3c2=O)c(C)o1 (stereo not given) | 5.131%
Cc1cc(C(=O)NCC2OCCc3cn(CC4CC4)nc32)c(C)[nH]1 (stereo not given) | 99.34%
CCc1cnc(N2C[C@@H]3[C@@H](C(=O)NCC(C)C)CCS(=O)(=O)[C@@H]3C2)nc1 | -5.453%
CC(C)c1nnc(CN2CCCC(c3cc(C(N)=O)[nH]n3)C2)o1 (stereo not given) | 107%
COC(=O)NCC(=O)NCC1(c2c(F)cccc2F)CCCC1 | 1.826%
CCN1CCN(CC(O)c2ccc(F)cc2)CC1 (stereo not given) | 5.506%
Cn1cc(CCCNC(=O)NC2CCN(CC(F)(F)F)C2=O)cn1 (stereo not given) | -5.145%
CC(=O)N1CC[C@H](c2nc3cc(F)ccc3o2)C1 | 5.323%
CN(CC(=O)N1CC(C)(C)[C@](O)(C2CC2)C1)Cc1ccncc1 | -13.6%
CS(=O)(=O)N1CC[C@]2(C[C@H](Oc3ccccn3)CO2)C1.O=C(O)C(F)(F)F | 1.633%
CCc1cc(CNC(=O)C2CCC(=O)N(Cc3ccccc3F)C2)on1 (stereo not given) | -10.8%
CC1(c2ccccc2)CCC(=O)N(CCN2CCCOC2=O)C1 (stereo not given) | -2.659%
COCCCNC(=O)c1ccccc1S(C)(=O)=O | 133.8%
O=C(CN1CCS(=O)(=O)CC1)Nc1ccc(N2CCCC2)nc1 | 0.8889%
O=C(c1ccccc1)N1C[C@@H]2CC[C@H](C1)N(C(=O)CN1CCOCC1)C2 | -9.595%
CC(N)C(=O)N1CCC(Oc2cccc(C(F)(F)F)c2)CC1 (stereo not given) | -15.39%
Cc1c(Br)cccc1CSc1nnc(CO)n1C | 11.11%
CN1CCCC2(CCN(S(=O)(=O)c3c(Cl)nc4sccn34)C2)C1=O (stereo not given) | -6.903%
COCCC(=O)N1CCc2c(CNc3ncccn3)cncc2C1.Cl | -6.28%
CCC(=O)N1CCCCC1c1nc(O)c2c(n1)CN(C(C)=O)CC2 (stereo not given) | 111%
O=S(=O)(c1ccc(F)cc1)N1CCOC[C@H](Oc2cnccn2)C1 | -9.472%
N#CCCCn1nnnc1Cc1ccc(Br)cc1 | -5.124%
Cc1nc2c(c(N3CCCOCC3)n1)CCN(C(=O)N1CCCC1)CC2 | 0.8074%
O=C(NC1(C(=O)NC2CCCC2)CCCC1)c1ccc2[nH]ncc2c1 | 2.222%
O=C(C1CC=CC1)N1CC[C@@H]2O[C@@H](COCC3CCOCC3)CC[C@@H]21 | -9.606%

Structure (SMILES) | Percent Effect
Cc1nccn1CCN(C)c1nc(-c2cccnc2)nc2c1CCNC2 | 2.372%
Cc1ccc(N2CCN(C(=O)COc3ccccc3)CC2)nn1 | -10.88%
Cc1cc(CNC(=O)CC2CN(C(=O)OC(C)(C)C)C2)ccc1F | -41.83%
CC(C)c1cc(C2CCCN2C(=O)CN2C(=O)CCNC2=O)no1 (stereo not given) | 96.7%
O=C1NCCCc2[nH]c(Cc3cccc(Cl)c3)nc21 | -5.245%
CC(=O)N1CCCN(C(=O)Nc2ccccc2N2CCOC2=O)CC1 | -24.88%
Cc1cc(CN2CCCC(CNC(=O)Cn3cccn3)C2)oc1C (stereo not given) | -41.99%
Cn1nccc1C(=O)NC(C)(C)c1noc(C(C)(C)C)n1 | 27.22%
CC(C(=O)NC(C)(C)C)S(=O)(=O)Cc1noc(C(C)(C)C)n1 (stereo not given) | 3.309%
c1csc(-c2nc(CN3CCOC(Cn4cccn4)C3)co2)c1 (stereo not given) | 6.391%
CSc1nc2ncc3c(=O)n(C)ccc3n2n1 | 108.2%
CCc1nc(C2CCCN2C(=O)c2cc(C3CC3)[nH]n2)no1 (stereo not given) | -2.923%
CC(C)(C)CC(=O)N1CCc2sccc2C1 | -0.9665%
CNC(=O)CN1CCC(OCc2ccc(Cl)c(Cl)c2)CC1 | 83.56%
CCn1cc(CN2CCC(O)(Cn3ccc4ncccc43)CC2)cn1 | 79.32%
CN(c1ccc(CNC(=O)c2ccc(O)nc2)cc1)C1CCCCC1 | 6.661%
c1cn(Cc2nnc(C3CCN(c4nccs4)CC3)n2C2CC2)cn1 | 0.8881%
CCOCCCNC(=O)Cc1cccc(F)c1 | 2.614%
Cc1cc(C)c(CNC(=O)NC2CCN(C(=O)C(C)C)CC2)c(C)c1 | 11.56%
O=C(Nc1cnccn1)[C@H]1CC[C@@H]2[C@@H](CCN2Cc2ccoc2)O1.O=C(O)C(F)(F)F | 111.7%
CC(C)C1CN(S(=O)(=O)Cc2cccc(C#N)c2)CCS1 (stereo not given) | -6.809%
CCSc1ccc(C(=O)N2CC[C@](O)(CC)[C@H](O)C2)s1 | 107.9%
CN1CCN(C2CCN(CCOc3cccc(F)c3)CC2)C1=O | 93.98%
CCc1c(C)nn(CCNC(=O)Cc2csc(C)n2)c1C | -26.69%
c1nc2c(c(C3CC3)n1)CCN(Cc1ccoc1)CC2 | -6.028%
CN(C)CCN1CC(C(=O)N2CCC(c3nccn3C)CC2)CC1=O (stereo not given) | 2.201%
Cn1nc(C(=O)NC2CCCC2)cc1NC(=O)C1CC1 | 3.278%

Structure (SMILES) | Percent Effect
Cc1nn(C)c(Cl)c1CNCc1ccc(OCC(N)=O)cc1 | 6.399%
Cc1ccsc1CNC(=O)c1ccc(N2CCOC2=O)cc1 | 25.75%
O=C(C1CNCCO1)N1CCCC(c2ccccc2)(c2ccccc2)C1 (stereo not given) | -4.785%
CNC(=O)CCOC(=O)c1cccc(-n2cccn2)c1 | -2.822%
COc1cc(C(=O)NCC2CC2)nc2c(C)cc(F)cc12 | 82.93%
CC(C(=O)N1CCN(C(=O)c2ccc(F)cc2F)CC1)n1ccnc1 (stereo not given) | -6.751%
CCOC(=O)N1CC(=O)N(CCc2ccccc2)CC(O)C1 (stereo not given) | 123.2%
CCc1ncc(C(=O)N2CCCC2Cn2cccn2)s1 (stereo not given) | 101.3%
CC(CCc1cccc(F)c1)NC(=O)NCc1ncnn1C (stereo not given) | -8.39%
CS(=O)(=O)N1CCO[C@@H]2CN(Cc3ccc(F)cc3)C[C@@H]2C1 | -1.129%
CCCc1n[nH]c(C2CN(C(=O)c3cncnc3C)CCO2)n1 (stereo not given) | 104.8%
COCCN1C(=O)[C@H]2CC[C@@H]1CN(C(=O)Cc1c(F)cccc1Cl)C2 | -1.329%
O=S(=O)(c1cccc(Cl)c1)N1CCCC(Cn2cncn2)C1 (stereo not given) | -2.672%
CC(NC(=O)CN(C)S(C)(=O)=O)c1ccc(F)cc1 (stereo not given) | -21.23%
COCCn1cnc2c(F)cc(Br)cc2c1=O | 109.9%
Cc1ccc(C(=O)NC2CCN(C)CC2)cc1N(C)S(C)(=O)=O | 12.36%
Cn1cc(CN2CCC(c3cc(COc4ccc(Cl)cc4)[nH]n3)C2)cn1 (stereo not given) | 120.4%
CN(C)c1cc2c(nn1)CCN(C(=O)c1cc3c(s1)CCCC3)C2 | 1.352%
Cc1ccc(N(C)CC(O)COCc2ccccc2F)c(C)c1 (stereo not given) | 0.5576%
O=C(NC1CC1)c1cc(NC(=O)N2CCSCC2)ccc1Cl | -25.35%
CCc1ccc(C2CCCN2C(=O)Cc2ccc(NC(C)=O)cc2)o1 (stereo not given) | -1.143%
CCCC1CCCN(Cc2csc(-c3cnn(C)c3)n2)CC1 (stereo not given) | -16.04%
Cc1nn(C)cc1CN1CCc2c(nc(-c3ccccn3)[nH]c2=O)C1 | 96.61%
CNC(=O)c1ccc(CNC(=O)c2ccc(Cl)cc2F)cc1 | 6.561%

From ChEMBL document CHEMBL3988442, “University of Dundee, Small-Polar-MMV Screening Library” (2021)
